In one assay the test system is Roseburia intestinalis. Description: growth AUC relative to DMSO control (median of replicates) (fraction); higher = more growth (less inhibition), active = hit call of the paper. The settings on record: 20 µM; 24 h. The gist of the method: (§1)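 Gut bacterial monocultures in mGAM were treated with 20 µM compound (1% DMSO) and grown anaerobically at 37 °C in round-bottom 96-well plates from OD600 0.05. OD600 was read hourly for 24 h, with the minimum OD set to 0. Area under the growth curve was normalised to the plate median of solvent-only wells, or to row and column medians on the industrial chemical plate. Each value is the median of three biological replicates, each grown on a separate day.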

The next assay concerns Streptococcus salivarius. Described as above. The settings on record: 20 µM; 24 h. The gist of the method: as §1

A number with no mark means an inactive call.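 How the source made its calls: active = AUC reduced over 20% with Padj below 0.05 in at least 2 of 3 replicates; inactive = otherwise.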

As to `CCCCCC(C)OC(=O)COc1ccc(Cl)c2cccnc12` (stereo not drawn), the entries for the “growth AUC” value in the assay on Roseburia intestinalis and in the assay on Streptococcus salivarius were 0.931 and 0.877, respectively.

As for `S=C([S-])NCCNC(=S)[S-].[Zn+2]`, the figures for the “growth AUC” value in the assay with Roseburia intestinalis and with Streptococcus salivarius were 0.975 and 0.97, respectively.

As for `CCOCCc1ccc(OCCNc2ncnc(CC)c2Cl)c(C)c1C`, the “growth AUC” value was 0.923 in the assay on Roseburia intestinalis and 1 in the assay on Streptococcus salivarius.

Turning to `COc1ccc(NC(=O)N(C)C)cc1Cl`, the “growth AUC” value with Roseburia intestinalis was 0.925; with Streptococcus salivarius, 0.927.

In the case of `CC(C)CCCCCCc1ccc(O)cc1`, the “growth AUC” value was 0.958 in the assay with Roseburia intestinalis and 0.965 in the assay with Streptococcus salivarius.

Turning to `CCOC(=O)Nc1cccc(OC(=O)Nc2cccc(C)c2)c1`, the “growth AUC” value with Roseburia intestinalis is 0.912; with Streptococcus salivarius, 0.971.

Turning to `Nc1nc2ccccc2[nH]1`, the figures for the “growth AUC” value in the assay on Roseburia intestinalis and in the assay on Streptococcus salivarius were 0.901 and 0.953, respectively.

Turning to `CC(C)OC(=O)[C@@H](C)N(C(=O)c1ccccc1)c1ccc(F)c(Cl)c1`, the “growth AUC” value with Roseburia intestinalis was 0.999; with Streptococcus salivarius, 1.

For the compound `Nc1ccc(S(=O)(=O)Nc2nccs2)cc1`, the “growth AUC” value with Roseburia intestinalis was 0.993; in the assay with Streptococcus salivarius, 1.02.

In the case of `CCCCCCCC/C=C\CCCCCCCC(N)=O`, the “growth AUC” value with Roseburia intestinalis is 0.933; with Streptococcus salivarius it was 0.952.

As for `CCCCOCCOC(=O)COc1nc(Cl)c(Cl)cc1Cl`, the “growth AUC” value in the assay with Roseburia intestinalis was 0.995; with Streptococcus salivarius, 0.998.

Consider `CCN(CC)c1nc(C)cc(=O)[nH]1`, for which the “growth AUC” value in the assay on Roseburia intestinalis is 1.01; with Streptococcus salivarius, 1.04.

Turning to `C=CCc1ccc(O)c(OC)c1`, the “growth AUC” value in the assay on Roseburia intestinalis was 0.937; in the assay on Streptococcus salivarius, 0.975.

Regarding `CCc1cccc(C)c1NC(C)C(=O)O` (racemic), the “growth AUC” value in the assay with Roseburia intestinalis was 1.04; in the assay with Streptococcus salivarius it was 1.02.

The values above are taken from the supplement of paper PMC12669032.
